Laboratory results as given in PubChem BioAssay (NCI).
This is part of a sample that, as a whole, favours compounds with a hit. Of some 83,000 tested, about 20% had one in any assay.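 Compound tested at a single concentration for 48 hours in 96-well plates; a percent growth value below 10 was scored as active.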 Active and inactive are the calls of the source.

System: SK-OV-3 ovarian
Assay: NCI-60 one-dose screen, 48 h (100 = growth as untreated, 0 = no growth, -100 = all killed)
Conditions: 10 µM unless noted
Description: Growth inhibition of the SK-OV-3 human tumor cell line is measured as a screen for anti-cancer activity. Cells are grown in 96 well plates and exposed to the test compound for 48 hours. Compounds are tested at a single concentration, which is 10^-5 M for most compounds. The reported endpoint is percent growth (GI% or GIPRCNT), where numbers from 0 - 100% represent growth inhibition, and numbers from -100% - 0 represent cell death. For example, a value of 40 represents 60% growth inhibition. A value of 0 means no net growth occurred over the course of the experiment. A value of -40 indicates 40% of cells at the beginning of the experiment died by the end of the experiment. A value of -100 means all cells are dead at the end of the experiment.
NCI-60 Human Tumor Cell Lines Screen was performed using the standard one-dose NCI protocol, which is described in more detail at https://dtp.cancer.gov/discovery_development/nci-60/default.htm.
Compounds with GIPRCNT values below 10 were considered active. Activity score was based on GIPRCNT using the following formula: […]
Score is 0 for GIPRCNT values of 100 or above, 50 for GIPRCNT values of 0, and 100 for GIPRCNT values of -100.

SMILES | growth
CC1=CC(c2ccco2)=C2C(N)=NNC2N1 (stereo not given) | 101% (inactive)
CCOC(=O)c1cnc2c(N=Nc3ccc(OC)cc3)c(N)nn2c1N | 108% (inactive)
COc1ccc(-c2nn(-c3ccccc3)cc2/C=C/C(=O)NNC(=O)Nc2ccc(C)cc2)cc1 | 92.8% (inactive)
CCN1CCN(CC(=O)Nc2nc3ccc(NCc4ccc(F)cc4)cc3s2)CC1 | 105% (inactive)
CC/C(Cc1ccccc1)=C(\c1ccc(OCCCN(C)C)cc1)c1ccc(OC(=O)NCc2ccccc2)cc1 | 91.2% (inactive)
CCN(CC)CCCN1C(=O)c2c(c(C)c3c(oc4ccc(OC)cc43)c2C)C1=O | 109% (inactive)
Cc1cn(-c2cc(NC(=O)c3cncc(C#Cc4c(N)ncc5ccc(F)cc45)c3)cc(C(F)(F)F)c2)cn1 | 87.6% (inactive)
Cc1ccc(S(=O)(=O)Oc2ccc3sc4cccc(NCCN(C)C)c4c(=O)c3c2)cc1 | -93.2% (active)
O=C(CSc1nnc(-c2cc(-c3ccccc3)nc3ccccc23)n1-c1ccccc1)Nc1ccc(C(=O)/C=C/c2ccc(Cl)cc2)cc1 | 94.2% (inactive)
C=C1C(=O)O[C@H]2[C@H]1CC/C(Cn1cc(CCC)nn1)=C\CC[C@@]1(C)O[C@@H]21 | 111% (inactive)
COc1ccccc1C(=O)Nc1cccc(NC(=O)c2ccoc2C)c1 | 66.1% (inactive)
O=C1Nc2ccccc2/C1=C/c1cccn1C(=O)c1ccc(Cl)s1 | 72% (inactive)
c1nc2ccc(-c3cc4ccc5[nH]ncc5c4c4c3CCCC4)cc2[nH]1 | 50.2% (inactive)
[2H]C([2H])([2H])Oc1ccc(F)cc1/C=C/C(=O)/C=C(O)/C=C/c1cc(F)ccc1OC([2H])([2H])[2H] | 104% (inactive)
Cn1ccc(=O)nc1 | 93% (inactive)
CSC1=Nc2c(c(C)c(-c3ccccc3)n2CCCC(=O)O)C2=NC(=O)C[C@H](C)N12 | 130% (inactive)
COC(=O)C(Cc1ccccc1)NC(=O)c1ccc(NC(=O)c2[nH]c(C)c(Cl)c2Cl)c(OC(C)C)c1 (stereo not given) | 99.1% (inactive)
[2H]C([2H])([2H])Oc1ccc(F)cc1/C=C/C(=O)/C=C(/C=C/c1cc(F)ccc1OC([2H])([2H])[2H])OB(F)F | 107% (inactive)
O=C(Cc1cccc(OC(F)(F)F)c1)Nc1ccc(CCCCc2nnc(NC(=O)Cc3ccccn3)s2)nn1 | 75.1% (inactive)
Nc1nc2c(c3ncccc13)C(c1cccc(Cl)c1)Cc1ncccc1-2 (stereo not given) | 14.1% (inactive)

SMILES | growth
O=C(Nc1ccccc1N1CCCC1=O)c1oc2ccc(F)cc2c1-c1cnn(-c2ccccc2)c1 | 56.5% [50 µM] (inactive)
CC(=O)/C(=C/c1ccc([N+](=O)[O-])cc1)C(=O)c1ccccc1 | 101% (inactive)
COc1cc2c(cc1OCCCCN1CCN(C(=S)SCCC(C#N)(c3ccccc3)c3ccccc3)CC1)N=C[C@@H]1CCCN1C2=O | -7.37% (active)
N#C/C(=C\c1ccc([N+](=O)[O-])cc1)n1nnc2cc(F)c(F)cc21 | 94.2% (inactive)
COc1cc(-c2nc3c(ncc4ccc(=O)n(-c5ccccc5)c43)s2)cc(OC)c1OC | 80% (inactive)
CCN1C(=O)N(CC)C2C1NN=c1s/c(=C3\C(=O)N(CC(C)C)c4ccccc43)c(=O)n12 (stereo not given) | 45.1% (inactive)
C#Cc1cccc(Nc2nc(C)nc3cc(NC(=O)CCl)ccc23)c1 | 8.47% (active)
Cn1c2c(c3ccc(Cl)c(Cl)c31)C(C#N)C(C)(C)NC2=O (stereo not given) | 105% (inactive)
COc1cccc(-c2cc(-c3cccc(Cl)c3)c(C#N)c(=O)[nH]2)c1 | 81% (inactive)
CCCCCN(CCCCC)CC(O)c1cc(C)c2ccc3cc(C(C)C)ccc3c2c1 (stereo not given) | 85.6% (inactive)
CCCCCCCC/C=C\CCCCCCCCOc1ccc(CC(=O)NCC[N+]2(C)CCOCC2)cc1 | 98.8% (inactive)
C=C(C)[C@@H]1CCC[C@]2(C(=O)N3CCN(C)CC3)CC[C@]3(C)[C@@H](CC[C@@H]4[C@@]5(C)CC/C(=N\NC(=O)c6ccncc6)C(C)(C)[C@@H]5CC[C@]43C)[C@@H]12 | 109% (inactive)
CCOC(=O)C1=C(C)C(Cl)=N/C1=C\c1[nH]c(Cl)c(C)c1C(=O)OCC | 81.8% (inactive)
Cc1nn(-c2cc(NC3CCC(O)CC3)c3c(=O)[nH]c(CCC(F)(F)F)cc3c2)c2c1C(=O)CC(C)(C)C2 (stereo not given) | 36.3% (inactive)
Cn1cc(-c2nn3cc(-c4cccs4)nc3s2)c2cc(F)ccc21 | 44.9% (inactive)
CCN1CCN(CCNc2nccc(-c3c(-c4ccc(F)c(OC)c4)nc4sccn34)n2)S1(=O)=O | 87.5% (inactive)
CS(=O)(=O)Nc1cc(-c2ccc3ncc(C#N)c(Nc4ccc(F)c(Cl)c4)c3c2)cnc1Cl | -25.7% (active)
CC1=CCC(OC(=O)C(C)(C)CC(O)(C(C)O)C(O)C2(C)C=CC(Cc3ccc(C(C)C)cc3)(C(C)C)CC2)(C(C)C)CC1 (stereo not given) | 107% (inactive)
N#CSc1c[nH]c2cccc(/C=C/C(=O)/C=C(O)/C=C/c3cccc4[nH]cc(SC#N)c34)c12 | -24% (active)
C=C1CC[C@@H]2[C@](C)(COC(C)=O)[C@H](OC(C)=O)CC[C@@]2(C)[C@@H]1CC(Nc1ccc(S(=O)(=O)NC(C)=O)cc1)C1=CCOC1=O (stereo not given in full) | 67.3% (inactive)
